Assay outcomes as filed in PubChem.
ClpP mod: qHTS Assay for Activators of ClpP. ATP-dependent Clp protease proteolytic subunit (Bacillus subtilis (strain 168)), P80244. purified B. subtilis ClpP, FRET peptide cleavage, 20 min. Potency, µM (highest dose often 57.5 µM), without a hit: top-dose activity change, negative = active. 1.9% of 340,000 active. AID 651965, 2013; active means well fitted falling curve with a large enough effect; inconclusive means small, poorly fitted or top-dose-only effect; inactive means no such curve, though single readings can be large or run the other way; further: potency means the concentration at half of the fitted maximal effect; the source files actives as falling curves though it sought activators and does not explain the sign; nearly all actives have a fitted effect of over 65% in size
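FRET quenching reversal measured ClpP activation: 10 microg/mL B. subtilis ClpP at pH 8 with the FRET-FV decapeptide, read at 430 nm after 320 nm excitation. The 20-min minus 0-min signal was scaled between DMSO/no-enzyme wells and ADEP (5.8 microM final).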
DT40 TDP1 no CPT: qHTS for Inhibitors of human tyrosyl-DNA phosphodiesterase 1 (TDP1): qHTS in cells in absence of CPT | DT40 Tdp1-/- hTDP1 cells, no CPT, ATP luminescence, 48 h | Potency, µM (highest dose often 46.2 µM), for the others: top-dose activity change, negative = growth inhibition, most hits filed as inhibitors | 15% of 420,000 active | AID 686978, 2013; further: potency means the concentration at half of the fitted maximal effect; on the % scale 0 is the no-effect control and ±100 the full control effect; nearly all actives have a fitted effect of over 55% in size
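Cells were dispensed at 400 per well, compounds added by pin tool, plates incubated ≥48 hr at 37 °C, then CellTiter-Glo added for 30 min at room temperature before luminescence reading. Line: DT40 Tdp1-/- complemented with hTDP1; camptothecin omitted.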
TDP1 cell CPT: growth inhibition of DT40 Tdp1-/-;hTDP1 cells with camptothecin (screen for TDP1 inhibitors); Potency, µM (doses to about 46.2 µM), for inactives: at the top dose activity change, negative = growth inhibition, usual class: inhibitors; 12% of 420,000 active; AID 686979; chicken DT40 Tdp1-/-;hTDP1 cells + 20 nM CPT, ATP luminescence, 48 h; further: potency means the concentration at half of the fitted maximal effect; on the % scale 0 is the no-effect control and ±100 the full control effect; nearly all actives have a fitted effect of over 55% in size
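Cell growth measured by CellTiter-Glo luminescence after a minimum 48 h, 37 C compound exposure with 20 nM CPT in Tdp1-knockout DT40 cells stably expressing hTDP1, seeded 400/well; qHTS titration format.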
DRD3 antagonist: D3 dopamine receptor (human) antagonism; max response, negative = inhibition, %; D3R cells, DiscoveRx beta-arrestin luminescence, antagonist mode; hits give low values; 2.5% of 360,000 active; in the data active means max response below about -50%; inconclusive means no clear call, values can overlap the other calls; further: on the % scale 0 is the no-effect control and ±100 the full control effect
Target sequence (P35462 whole entry, looked up): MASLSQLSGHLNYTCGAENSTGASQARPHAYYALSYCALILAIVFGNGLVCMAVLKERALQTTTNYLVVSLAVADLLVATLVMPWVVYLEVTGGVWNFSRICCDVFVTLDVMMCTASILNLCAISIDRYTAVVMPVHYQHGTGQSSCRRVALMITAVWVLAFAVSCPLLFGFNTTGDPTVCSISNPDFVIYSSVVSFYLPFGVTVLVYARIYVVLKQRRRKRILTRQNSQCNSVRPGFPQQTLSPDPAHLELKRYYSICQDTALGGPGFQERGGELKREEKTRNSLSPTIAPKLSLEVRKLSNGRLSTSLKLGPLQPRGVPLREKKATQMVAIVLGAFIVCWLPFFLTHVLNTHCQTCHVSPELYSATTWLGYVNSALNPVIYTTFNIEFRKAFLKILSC
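Cells expressing the human receptor were seeded at 1500 cells/well, incubated overnight at 37 degrees C in 5% CO2, then exposed to library compounds with dopamine controls for 90 minutes at 37 degrees C before luminescent detection.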
DRD3 agonist: D3 dopamine receptor (human) agonism; P35462; D3R DiscoveRx beta-arrestin cells, luminescence, 90 min; max activation, %; 0.58% of 410,000 active; AID 652048; in the data active means max activation above about 30%; further: 0% is about no effect
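Cells at 1500/well, incubated overnight, then treated with pinned compounds (dopamine as control) for 90 min at 37 degrees C. DiscoveRx reagent added for 30 - 60 minutes at room temperature; luminescence read.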
IL1B secr inh: inhibitors of inflammasome signaling (IL-1 beta secretion). 4.7% of 360,000 active. THP-1 LPS/ATP IL-1B secretion, AlphaLISA, 16 h; hits give low values. activity change, % at 57.5 µM; in the data active means activity change below about -50%; inconclusive means mostly about -30% to -49%; further: on the % scale 0 is the no-effect control and ±100 the full control effect
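Secreted IL-1B measured by AlphaLISA bead assay after 16 h compound exposure of THP-1 cells; compounds (final up to 57.5 uM) added 1 h before LPS (250 ng/mL) and ATP (1.25 mM) stimulation; lower signal means less secretion.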
Numbers without * were called inactive; ? = inconclusive; . = not tested or not shown. In the library only some 21% were active in any assay of this set; here they are far more common. Unless noted, the call rests on the fitted dose curve; in most records, active means well fitted inhibition curve with a large enough effect; inconclusive means small, poorly fitted or top-dose-only effect; inactive means flat fitted curve, though single readings scatter.

SMILES | ClpP mod | DT40 TDP1 no CPT | TDP1 cell CPT | DRD3 antagonist | DRD3 agonist | IL1B secr inh
CN(c1ccc(F)cc1)S(=O)(=O)c1ccc(Cl)c(C(=O)Nc2ccc3c(c2)CCC3)c1 | 23% | 3.7µM* | 5.2µM* | ? | -10 | -17
Cc1cccc(CSCCNC(=O)CN(c2ccccc2)S(=O)(=O)N(C)C)c1 | -25% | 21µM* | ? | . | -7 | .
Cc1ccc(Cc2c(C)nc3nc(SCC(=O)NCCCN4CCCC4)nn3c2C)cc1 | . | -18% | 6% | 9 | 0 | -13
O=C(NCCCn1ccnc1)Nc1ccc(Cl)cc1 | -2% | -3% | -8% | 14 | -26 | -8
COc1ccc(NC(=O)COC(=O)COc2cccc3c2OC(C)(C)C3)cc1 | 0% | -12% | -8% | -15 | -11 | 8
C=CCC[C@H](Cc1ccc(F)cc1)C(=O)OC[C@@H](C)NC(=O)[C@@H](CC=C)CC(=O)N[C@H](CO)Cc1ccccc1 | -2% | ? | ? | -18 | -13 | -3
Cn1nnc2c[n+](CC(=O)c3ccc4ccccc4c3)cc(Br)c21 | . | 15µM* | ? | -53* | -12 | -101*
Cc1nc(SCC(=O)N2CCCC2=O)nc(C)c1C | 0% | -4% | 0% | -10 | -8 | 25
Cc1ccc(/C=C(/NC(=O)c2ccccc2)C(=O)NC(Cc2c[nH]c3ccccc23)C(=O)O)cc1 (centres undefined) | . | 1% | 1% | 10 | 4 | 7
CCc1ccc(NC(=O)NCCc2c(C)nn(C)c2C)cc1 | 0% | ? | -5% | . | 6 | .
CCCCn1c(N)c(N(C)C(=O)c2ccccc2Oc2ccccc2)c(=O)[nH]c1=O | -1% | 13% | -2% | ? | -13 | -12
COc1ccc(C(=O)NCC(=O)N2CC=C(c3ccccc3)CC2)cc1OC | -2% | 26µM* | ? | -11 | 1 | 7
COc1ccc(CNC(=O)COC(=O)c2ccc(C)c(S(=O)(=O)N3CCOCC3)c2)cc1 | 0% | -9% | -2% | -5 | 2 | -8
CCOC(=O)c1c(C)nc2ccccc2c1-c1ccccc1 | -2% | 18µM* | ? | 17 | 10 | -1
COc1ccc(-n2c(=O)c3c4c(sc3n(CC(=O)NCC3CCCO3)c2=O)CN(C(C)=O)CC4)cc1OC (centres undefined) | -1% | 2% | 5% | 29 | 0 | 0
COc1ccc2[nH]c3c(=O)n(CCCC(=O)NC4CCC(C)CC4)c(=S)[nH]c3c2c1 (centres undefined) | 12% | 1% | 12% | 3 | -1 | 1
COc1ccccc1-n1cnc2cc(C(=O)NC3CCCC3)ccc21 | -5% | ? | ? | -12 | -31 | 0
Cc1c(C(=O)Nc2ccccc2)sc2nc(-c3ccccc3)cn12 | -1% | ? | 18µM* | 1 | -6 | ?
COc1ccc(NC(=O)c2oc3ccccc3c2NC(=O)c2ccco2)cc1 | -23% | 18µM* | ? | 22 | -1 | .
O=C(Nc1ccc(-c2cscn2)cc1)C1CCCN(Cc2ccccc2)C1 (centres undefined) | -4% | ? | ? | ? | -15 | 15
COc1cccc(C(=O)NC2CCN(C(=O)N3c4ccccc4Sc4ccccc43)CC2)c1 | -1% | ? | ? | -15 | 1 | -57*
Cc1ccc(OCCCC(=O)Nc2ccc(Cl)c(S(=O)(=O)N3CCOCC3)c2)cc1 | -2% | 18µM* | ? | 9 | 1 | ?
O=C(NC1CC1)C1CCN(S(=O)(=O)c2cc([N+](=O)[O-])ccc2Cl)CC1 | -1% | -2% | -27% | -5 | -4 | 15
COc1ccc2[nH]c(C)c(CCNC(=S)Nc3cccc(C)c3C)c2c1 | -8% | 21µM* | ? | -5 | -1 | 8
CCN1C(=O)N[C@@H](c2ccco2)C(C(C)=O)=C1C | 3% | 1% | -1% | 12 | 6 | 18
